Source: PubChem BioAssay AID1159580 (chemical genetic matrix, 2015)
In all, about 5,500 compounds went through this assay and about 2,000 (36%) were called active. Not shown: some 18% with an inconclusive outcome. No stated cut-off is given here; in the data, active means normalized growth mostly below about 0.91 (no sharp cut-off); inconclusive means no clear call, values can overlap the other calls; inactive means mostly above about 0.92. This is one part of the list.

Assay: chemical genetic growth profiling, strain panel (AID 1159580);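 further: tested at 20 µM; growth read once vehicle control cultures reached saturation at 30 °C; 1 = growth at the plate median or of vehicle wells; lower values mean less growth of the strain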
Details: growth OD

Measured: normalized growth

N=C(N)N
inactive: S. cerevisiae deletion strains, locus YJR075W, strain HOC1, active compounds read low 0.988 | S. cerevisiae deletion strains, locus YKL009W, strain mrt4, active compounds read low 0.997 | S. cerevisiae deletion strains, locus YKL068W, active compounds read low 0.982 | S. cerevisiae deletion strains, locus YKL085W, strain MDH1 (second series), active compounds read low 0.97 | S. cerevisiae deletion strains, locus YKL085W, strain MDH1, active compounds read low 0.97 | S. cerevisiae deletion strains, locus YKL160W, strain elf1, active compounds read low 1 | S. cerevisiae deletion strains, locus YKL190W, strain CNB1, active compounds read low 0.993 | S. cerevisiae deletion strains, locus YKR001C, strain vps1, active compounds read low 0.996 | S. cerevisiae deletion strains, locus YKR026C, strain gcn3, active compounds read low 0.999 | S. cerevisiae deletion strains, locus YKR091W, strain srl3, active compounds read low 1 | S. cerevisiae deletion strains, locus YLL001W, strain dnm1, active compounds read low 0.993 | S. cerevisiae deletion strains, locus YLL026W, active compounds read low 0.994 | S. cerevisiae deletion strains, locus YLL041C, strain sdh2, active compounds read low 1 | S. cerevisiae deletion strains, locus YLR027C, strain aat2, active compounds read low 1.01 | S. cerevisiae deletion strains, locus YLR039C, strain RIC1, active compounds read low 1.01 | S. cerevisiae deletion strains, locus YLR058C, strain SHM2, active compounds read low 0.999 | S. cerevisiae deletion strains, locus YLR102C, strain apc9, active compounds read low 0.986 | S. cerevisiae deletion strains, locus YLR113W, strain HOG1, active compounds read low 0.996 | S. cerevisiae deletion strains, locus YLR221C, strain rsa3, active compounds read low 0.982 | S. cerevisiae deletion strains, locus YLR258W, strain gsy2, active compounds read low 0.996 | S. cerevisiae deletion strains, locus YLR262C, strain YPT6 (second series), active compounds read low 0.991 | S. cerevisiae deletion strains, locus YLR262C, strain YPT6, active compounds read low 1.01 | S. cerevisiae deletion strains, locus YLR268W, strain sec22, active compounds read low 0.937 | S. cerevisiae deletion strains, locus YLR320W, strain mms22, active compounds read low 0.983 | S. cerevisiae deletion strains, locus YLR330W, strain CHS5, active compounds read low 0.991 | S. cerevisiae deletion strains, locus YLR342W, strain FKS1 (second series), active compounds read low 1.13 | S. cerevisiae deletion strains, locus YLR342W, strain FKS1, active compounds read low 0.993 | S. cerevisiae deletion strains, locus YLR357W, strain rsc2, active compounds read low 0.977 | S. cerevisiae deletion strains, locus YLR370C, strain arc18, active compounds read low 1.01 | S. cerevisiae deletion strains, locus YLR371W, strain rom2, active compounds read low 0.961 | S. cerevisiae deletion strains, locus YLR384C, strain iki3, active compounds read low 0.985 | S. cerevisiae deletion strains, locus YLR418C, strain cdc73, active compounds read low 1.02 | S. cerevisiae deletion strains, locus YML016C, strain PPZ1, active compounds read low 1 | S. cerevisiae deletion strains, locus YML032C, strain rad52, active compounds read low 0.96 | S. cerevisiae deletion strains, locus YML120C, strain ndi1, active compounds read low 1.02 | S. cerevisiae deletion strains, locus YML124C, strain tub3, active compounds read low 0.991 | S. cerevisiae deletion strains, locus YMR058W, strain fet3, active compounds read low 1 | S. cerevisiae deletion strains, locus YMR078C, strain ctf18, active compounds read low 0.967 | S. cerevisiae deletion strains, locus YMR125W, strain sto1, active compounds read low 0.996 | S. cerevisiae deletion strains, locus YMR129W, active compounds read low 0.992 | S. cerevisiae deletion strains, locus YMR205C, strain PFK2, active compounds read low 1.01 | S. cerevisiae deletion strains, locus YMR223W, strain ubp8, active compounds read low 1.02 | S. cerevisiae deletion strains, locus YMR231W, strain pep5, active compounds read low 0.994 | S. cerevisiae deletion strains, locus YMR263W, strain SAP30, active compounds read low 0.992 | S. cerevisiae deletion strains, locus YMR307W, strain GAS1, active compounds read low 1.14 | S. cerevisiae deletion strains, locus YNL067W, strain RPL9B, active compounds read low 0.987 | S. cerevisiae deletion strains, locus YNL071W, strain lat1, active compounds read low 1.01 | S. cerevisiae deletion strains, locus YNL128W, strain TEP1, active compounds read low 0.995 | S. cerevisiae deletion strains, locus YNL153C, strain GIM3, active compounds read low 1 | S. cerevisiae deletion strains, locus YNL183C, strain NPR1, active compounds read low 0.949 | S. cerevisiae deletion strains, locus YNL209W, strain ssb2, active compounds read low 1.02 | S. cerevisiae deletion strains, locus YNL233W, strain BNI4, active compounds read low 0.994 | S. cerevisiae deletion strains, locus YNL248C, strain rpa49, active compounds read low 0.92 | S. cerevisiae deletion strains, locus YNL250W, strain rad50, active compounds read low 0.99 | S. cerevisiae deletion strains, locus YNL271C, strain bni1, active compounds read low 0.993 | S. cerevisiae deletion strains, locus YNL298W, strain CLA4, active compounds read low 0.999 | S. cerevisiae deletion strains, locus YNL307C, strain MCK1, active compounds read low 0.991 | S. cerevisiae deletion strains, locus YNL322C, strain KRE1 (second series), active compounds read low 0.997 | S. cerevisiae deletion strains, locus YNL322C, strain KRE1, active compounds read low 0.993 | S. cerevisiae deletion strains, locus YNR049C, strain mso1, active compounds read low 0.991 | S. cerevisiae deletion strains, locus YNR052C, strain pop2, active compounds read low 0.971 | S. cerevisiae deletion strains, locus YOL006C, strain TOP1, active compounds read low 0.979 | S. cerevisiae deletion strains, locus YOL012C, strain htz1 0.806 | S. cerevisiae deletion strains, locus YOL147C, strain pex11, active compounds read low 0.976 | S. cerevisiae deletion strains, locus YOR001W, strain rrp6, active compounds read low 0.949 | S. cerevisiae deletion strains, locus YOR061W, strain CKA2, active compounds read low 0.991 | S. cerevisiae deletion strains, locus YOR069W, strain VPS5, active compounds read low 0.999 | S. cerevisiae deletion strains, locus YOR070C, strain gyp1, active compounds read low 0.979 | S. cerevisiae deletion strains, locus YOR080W, strain dia2, active compounds read low 0.979 | S. cerevisiae deletion strains, locus YOR083W, strain WHI5, active compounds read low 1.01 | S. cerevisiae deletion strains, locus YOR106W, strain vam3, active compounds read low 1.01 | S. cerevisiae deletion strains, locus YOR136W, strain idh2, active compounds read low 0.986 | S. cerevisiae deletion strains, locus YOR144C, strain elg1, active compounds read low 0.977 | S. cerevisiae deletion strains, locus YOR184W, strain ser1, active compounds read low 0.974 | S. cerevisiae deletion strains, locus YOR231W, strain MKK1, active compounds read low 1.02 | S. cerevisiae deletion strains, locus YOR265W, strain rbl2, active compounds read low 0.998 | S. cerevisiae deletion strains, locus YOR270C, strain vph1, active compounds read low 0.969 | S. cerevisiae deletion strains, locus YOR290C, strain snf2, active compounds read low 0.975 | S. cerevisiae deletion strains, locus YOR316C, strain cot1, active compounds read low 0.965 | S. cerevisiae deletion strains, locus YPL051W, strain arl3, active compounds read low 0.983 | S. cerevisiae deletion strains, locus YPL055C, strain LGE1, active compounds read low 1.01 | S. cerevisiae deletion strains, locus YPL078C, strain atp4, active compounds read low 1.01 | S. cerevisiae deletion strains, locus YPL106C, strain sse1, active compounds read low 1.01 | S. cerevisiae deletion strains, locus YPL240C, strain hsp82, active compounds read low 0.999 | S. cerevisiae deletion strains, locus YPL241C, strain CIN2, active compounds read low 0.998 | S. cerevisiae deletion strains, locus YPL256C, strain CLN2, active compounds read low 1.07 | S. cerevisiae deletion strains, locus YPR119W, strain clb2, active compounds read low 0.974 | S. cerevisiae deletion strains, locus YPR141C, strain kar3, active compounds read low 0.982 | S. cerevisiae deletion strains, locus YPR163C, strain tif3, active compounds read low 0.976 | S. cerevisiae deletion strains, locus YPR167C, strain met16, active compounds read low 0.971 | S. cerevisiae deletion strains, strain wtn01, active compounds read low 0.981 | S. cerevisiae strains, strain wild type, active compounds read low 1
